According to the supplement of paper PMC10849652:
About 8,800 targets were measured; listed, in parts, are those with a hit and a random draw of the rest. About 0.5% of all pairs of compound and target were hits.

Columns and labels:
Test in all cases: log2 fold change, soluble protein after heating vs DMSO (PISA); higher = thermal stabilisation; K562 lysate, 10 uM; active = over 0.2 and 3.5 SD of the protein, either way, in both replicates (recomputed)
lapatinib = compound: CS(=O)(=O)CCNCc1ccc(-c2ccc3ncnc(Nc4ccc(OCc5cccc(F)c5)c(Cl)c4)c3c2)o1 [lapatinib]
Method in brief: (§1)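 Soluble protein was defined as the supernatant remaining after 21,000xg for 90 min, following pooling of heated aliquots and adjustment to 0.5% NP-40 at 4°C. Before that, crude K562 extract at 1 mg/mL protein in PBS pH 7.4 with 1 mM MgCl2 was treated with 10 μM compound for 30 min and heated for 3 min across 48°C-58°C. Quantification used TMTpro 16plex LC-MS/MS with channel sums equalised, and values are log-two fold changes in thermal stability relative to solvent controls from duplicates.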

crizotinib = compound: C[C@@H](Oc1cc(-c2cnn(C3CCNCC3)c2)cnc1N)c1c(Cl)ccc(F)c1Cl [crizotinib]
Method in brief: as §1

[1] = compound: C[C@H](C1=CC=C(C=C1)C(=O)NC2=C3C=CNC3=NC=C2)N
Method in brief: as §1

duvelisib = compound: C[C@H](Nc1ncnc2nc[nH]c12)c1cc2cccc(Cl)c2c(=O)n1-c1ccccc1 [duvelisib]
Method in brief: as §1

gandotinib = compound: Cc1cc(Nc2cc(CN3CCOCC3)c3nc(C)c(Cc4ccc(Cl)cc4F)n3n2)n[nH]1 [gandotinib]
Method in brief: as §1

doramapimod = compound: Cc1ccc(-n2nc(C(C)(C)C)cc2NC(=O)Nc2ccc(OCCN3CCOCC3)c3ccccc23)cc1 [doramapimod]
Method in brief: as §1

[2] = compound: Cc1cccc(CC(=O)N2CCc3c2ccc(-c2cn(C)c4ncnc(N)c24)c3F)n1
Method in brief: as §1

tozasertib = compound: Cc1cc(Nc2cc(N3CCN(C)CC3)nc(Sc3ccc(NC(=O)C4CC4)cc3)n2)n[nH]1 [tozasertib]
Method in brief: as §1

pictilisib = compound: CS(=O)(=O)N1CCN(Cc2cc3nc(-c4cccc5[nH]ncc45)nc(N4CCOCC4)c3s2)CC1 [pictilisib]
Method in brief: as §1

bafetinib = compound: Cc1ccc(NC(=O)c2ccc(CN3CC[C@H](N(C)C)C3)c(C(F)(F)F)c2)cc1Nc1nccc(-c2cncnc2)n1 [bafetinib]
Method in brief: as §1

Measured: log2 fold change

ALDH3A1 (UniProt P30838)
Sequence of UniProt P30838 (P30838 whole entry, looked up): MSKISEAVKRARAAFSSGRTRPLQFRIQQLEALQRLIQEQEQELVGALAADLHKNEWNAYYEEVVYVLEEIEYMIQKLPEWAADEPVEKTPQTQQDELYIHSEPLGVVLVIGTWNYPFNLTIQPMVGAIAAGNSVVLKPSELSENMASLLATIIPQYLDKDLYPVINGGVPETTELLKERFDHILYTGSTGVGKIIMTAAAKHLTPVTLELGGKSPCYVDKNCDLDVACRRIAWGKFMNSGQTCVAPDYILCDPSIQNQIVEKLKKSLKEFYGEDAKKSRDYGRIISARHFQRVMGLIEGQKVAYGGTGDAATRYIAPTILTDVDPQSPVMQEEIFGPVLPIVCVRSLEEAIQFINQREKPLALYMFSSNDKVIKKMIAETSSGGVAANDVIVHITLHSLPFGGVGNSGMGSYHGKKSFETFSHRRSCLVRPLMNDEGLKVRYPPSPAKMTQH
inactive: lapatinib -0.002 | crizotinib -0.134 | [1] -0.721 | duvelisib -0.061 | gandotinib 0.569 | doramapimod 0.015 | [2] 0.586

ABI1 isoform 6 (UniProt Q8IZP0)
inactive: lapatinib 0.007 | tozasertib -0.061

AMDHD2 (UniProt Q9Y303)
inactive: crizotinib -0.056 | [1] 0.052 | gandotinib -0.015 | doramapimod 0.057 | [2] 0.065

ARHGEF2 (UniProt V9GYF0)
inactive: lapatinib -0.134 | duvelisib 0.11 | tozasertib 0.041

ANXA5 (UniProt P08758)
Sequence of UniProt P08758 (P08758 whole entry, looked up): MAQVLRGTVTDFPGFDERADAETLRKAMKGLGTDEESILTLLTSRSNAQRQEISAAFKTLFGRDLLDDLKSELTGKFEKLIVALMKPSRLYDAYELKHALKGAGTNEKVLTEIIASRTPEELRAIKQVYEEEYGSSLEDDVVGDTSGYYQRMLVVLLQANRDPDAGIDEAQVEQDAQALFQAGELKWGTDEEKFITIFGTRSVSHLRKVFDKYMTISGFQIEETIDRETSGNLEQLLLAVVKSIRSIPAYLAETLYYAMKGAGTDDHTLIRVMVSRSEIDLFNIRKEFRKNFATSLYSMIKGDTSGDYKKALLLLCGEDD
inactive: lapatinib 0.005 | pictilisib -0.009 | crizotinib 0.046 | [1] 0.059 | duvelisib -0.028 | gandotinib -0.119 | tozasertib 0.019 | doramapimod 0.015 | bafetinib -0.018 | [2] -0.065

ALKBH1 (UniProt Q13686)
Sequence of UniProt Q13686 (Q13686 whole entry, looked up): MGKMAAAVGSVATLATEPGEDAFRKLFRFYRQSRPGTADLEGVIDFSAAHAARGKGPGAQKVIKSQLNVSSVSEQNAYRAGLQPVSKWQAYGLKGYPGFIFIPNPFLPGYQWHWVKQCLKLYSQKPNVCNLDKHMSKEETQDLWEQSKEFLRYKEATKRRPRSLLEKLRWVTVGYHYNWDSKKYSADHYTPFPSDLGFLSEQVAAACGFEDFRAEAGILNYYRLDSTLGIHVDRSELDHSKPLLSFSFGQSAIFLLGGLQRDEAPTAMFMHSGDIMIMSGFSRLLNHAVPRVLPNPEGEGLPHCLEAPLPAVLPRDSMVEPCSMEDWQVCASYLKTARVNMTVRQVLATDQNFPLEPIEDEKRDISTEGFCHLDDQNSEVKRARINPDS
inactive: [1] -0.016 | duvelisib 0.014 | gandotinib 0 | tozasertib 0.09 | [2] 0.048

ARL1 (UniProt P40616)
Sequence of UniProt P40616 (P40616 whole entry, looked up): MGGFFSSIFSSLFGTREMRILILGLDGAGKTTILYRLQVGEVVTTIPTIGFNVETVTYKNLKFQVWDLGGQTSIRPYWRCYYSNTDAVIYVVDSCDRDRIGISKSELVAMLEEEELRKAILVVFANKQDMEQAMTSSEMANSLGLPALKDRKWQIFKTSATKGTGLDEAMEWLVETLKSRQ
active: doramapimod 0.228
inactive: lapatinib 0.001 | pictilisib 0.051 | crizotinib -0.028 | [1] -0.056 | duvelisib 0.001 | gandotinib 0.159 | tozasertib 0.004 | bafetinib -0.027 | [2] 0.096

ADAM17 (UniProt P78536)
inactive: pictilisib 0.032 | crizotinib 0.051 | [1] 0.008 | duvelisib 0.024 | gandotinib 0.054 | tozasertib -0.015 | doramapimod -0.06 | bafetinib 0.019 | [2] 0.099

ACTG1 (UniProt K7EM38)
inactive: lapatinib -0.08 | tozasertib 0.207

ADD1 isoform 4 (UniProt P35611)
inactive: lapatinib -0.006 | pictilisib -0.168 | duvelisib 0.029 | gandotinib 0.556 | tozasertib -0.044 | bafetinib 0.097 | [2] 0.563
active: [1] -0.745

ALDH18A1 isoform 2 (UniProt P54886)
inactive: crizotinib 0.127 | duvelisib 0.088 | doramapimod -0.134

AGPAT2 (UniProt O15120)
inactive: crizotinib -0.097 | [1] 0.006 | gandotinib -0.145 | tozasertib 0.048 | doramapimod 0.1 | [2] 0.021

AIMP2 isoform 2 (UniProt Q13155)
inactive: lapatinib -0.058 | pictilisib -0.148 | crizotinib -0.036 | doramapimod -0.019 | bafetinib -0.082

ANKRD40 (UniProt Q6AI12)
Sequence of UniProt Q6AI12 (Q6AI12 whole entry, looked up): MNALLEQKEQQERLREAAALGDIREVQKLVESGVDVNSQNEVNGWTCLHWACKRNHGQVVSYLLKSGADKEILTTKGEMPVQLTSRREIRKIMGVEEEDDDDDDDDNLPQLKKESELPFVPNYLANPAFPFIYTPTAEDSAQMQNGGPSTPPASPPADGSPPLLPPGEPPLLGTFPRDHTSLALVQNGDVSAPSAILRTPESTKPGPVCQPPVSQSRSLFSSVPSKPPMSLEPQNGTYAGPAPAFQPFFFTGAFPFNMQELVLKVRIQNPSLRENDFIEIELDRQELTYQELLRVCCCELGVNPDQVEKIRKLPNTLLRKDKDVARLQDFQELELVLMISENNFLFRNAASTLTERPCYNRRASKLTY
inactive: pictilisib -0.116 | crizotinib -0.022 | [1] -0.018 | duvelisib -0.171 | gandotinib -0.032 | tozasertib 0.249 | doramapimod -0.027 | bafetinib -0.149 | [2] -0.067

ALG13 isoform 2 (UniProt Q9NP73)
Sequence of UniProt Q9NP73 (Q9NP73 whole entry, looked up): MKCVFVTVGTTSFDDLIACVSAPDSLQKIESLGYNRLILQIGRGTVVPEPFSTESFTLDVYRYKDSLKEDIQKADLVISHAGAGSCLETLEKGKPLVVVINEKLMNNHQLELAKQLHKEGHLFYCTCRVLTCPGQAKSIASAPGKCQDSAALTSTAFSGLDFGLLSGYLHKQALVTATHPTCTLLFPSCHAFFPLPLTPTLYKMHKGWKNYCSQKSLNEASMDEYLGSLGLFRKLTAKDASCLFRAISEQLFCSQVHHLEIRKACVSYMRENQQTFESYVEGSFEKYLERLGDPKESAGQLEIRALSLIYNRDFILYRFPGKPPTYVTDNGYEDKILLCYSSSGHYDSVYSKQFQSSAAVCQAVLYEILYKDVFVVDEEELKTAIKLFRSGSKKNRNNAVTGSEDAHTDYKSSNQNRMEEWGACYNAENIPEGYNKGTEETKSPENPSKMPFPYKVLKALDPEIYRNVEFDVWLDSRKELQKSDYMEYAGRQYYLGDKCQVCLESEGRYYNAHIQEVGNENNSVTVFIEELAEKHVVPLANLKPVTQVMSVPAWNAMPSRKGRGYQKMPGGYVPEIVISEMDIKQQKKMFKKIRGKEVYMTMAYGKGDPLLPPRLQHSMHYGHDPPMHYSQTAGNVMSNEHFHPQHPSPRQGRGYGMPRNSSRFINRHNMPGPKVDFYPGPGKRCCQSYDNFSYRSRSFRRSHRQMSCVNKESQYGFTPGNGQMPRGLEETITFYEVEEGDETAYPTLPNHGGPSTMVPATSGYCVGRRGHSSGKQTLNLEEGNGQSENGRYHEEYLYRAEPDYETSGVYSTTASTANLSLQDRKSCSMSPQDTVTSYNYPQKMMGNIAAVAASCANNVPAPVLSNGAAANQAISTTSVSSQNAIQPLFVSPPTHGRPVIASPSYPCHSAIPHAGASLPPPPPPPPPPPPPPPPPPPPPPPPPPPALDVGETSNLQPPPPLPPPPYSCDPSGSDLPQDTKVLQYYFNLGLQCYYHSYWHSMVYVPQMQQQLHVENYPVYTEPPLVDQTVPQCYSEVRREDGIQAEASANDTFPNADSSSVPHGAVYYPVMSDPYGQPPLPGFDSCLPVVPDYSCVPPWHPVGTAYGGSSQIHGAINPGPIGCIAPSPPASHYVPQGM
inactive: [1] 0.054 | gandotinib -0.088 | [2] 0.106

ANP32E isoform 3 (UniProt Q9BTT0)
inactive: pictilisib -0.012 | gandotinib 0.213 | tozasertib 0.165 | bafetinib -0.14 | [2] 0.439
active: [1] -0.843

ANKRD10 (UniProt Q9NXR5)
Sequence of UniProt Q9NXR5 (Q9NXR5 whole entry, looked up): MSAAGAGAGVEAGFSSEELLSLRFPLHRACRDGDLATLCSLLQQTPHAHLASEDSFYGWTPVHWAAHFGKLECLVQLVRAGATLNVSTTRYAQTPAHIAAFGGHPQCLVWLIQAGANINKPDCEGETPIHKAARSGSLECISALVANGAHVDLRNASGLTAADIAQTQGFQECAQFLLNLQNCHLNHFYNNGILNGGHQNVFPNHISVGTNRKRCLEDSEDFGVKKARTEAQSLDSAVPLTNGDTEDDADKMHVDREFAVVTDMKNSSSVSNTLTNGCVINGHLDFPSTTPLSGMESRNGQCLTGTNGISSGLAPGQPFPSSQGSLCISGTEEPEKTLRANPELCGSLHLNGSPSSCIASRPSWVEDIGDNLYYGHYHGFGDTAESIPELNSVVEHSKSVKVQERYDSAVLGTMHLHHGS
inactive: lapatinib -0.074 | pictilisib 0.184 | crizotinib 0.017 | [1] -0.032 | duvelisib -0.052 | gandotinib -0.088 | doramapimod -0.079 | bafetinib -0.112 | [2] 0.007

ABL1 isoform 2 (UniProt P00519)
inactive: lapatinib -0.01 | pictilisib -0.094 | [1] 0.135 | duvelisib 0.004 | gandotinib -0.04 | [2] -0.048

ANXA13 isoform 2 (UniProt P27216)
active: gandotinib 0.545
inactive: lapatinib -0.111 | pictilisib -0.03 | crizotinib 0.011 | [1] 0.057 | duvelisib -0.116 | doramapimod 0.038 | bafetinib -0.195 | [2] 0.284

ABRACL (UniProt Q9P1F3)
Sequence of UniProt Q9P1F3 (Q9P1F3 whole entry, looked up): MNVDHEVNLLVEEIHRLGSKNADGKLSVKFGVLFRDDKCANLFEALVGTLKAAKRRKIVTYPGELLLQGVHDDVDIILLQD
inactive: lapatinib 0.154 | pictilisib -0.075 | crizotinib -0.105 | [1] -0.053 | duvelisib -0.239 | gandotinib -0.003 | doramapimod -0.014 | bafetinib 0.09 | [2] -0.047

ABI1 isoform 9 (UniProt Q8IZP0)
inactive: lapatinib 0.011 | pictilisib -0.048 | crizotinib -0.006 | duvelisib 0.01 | gandotinib 0.13 | tozasertib 0.008 | doramapimod -0.015 | bafetinib 0.08 | [2] 0.163
active: [1] -0.26

ANKRD30B (UniProt Q9BXX2)
Sequence of UniProt Q9BXX2 (Q9BXX2 whole entry, looked up): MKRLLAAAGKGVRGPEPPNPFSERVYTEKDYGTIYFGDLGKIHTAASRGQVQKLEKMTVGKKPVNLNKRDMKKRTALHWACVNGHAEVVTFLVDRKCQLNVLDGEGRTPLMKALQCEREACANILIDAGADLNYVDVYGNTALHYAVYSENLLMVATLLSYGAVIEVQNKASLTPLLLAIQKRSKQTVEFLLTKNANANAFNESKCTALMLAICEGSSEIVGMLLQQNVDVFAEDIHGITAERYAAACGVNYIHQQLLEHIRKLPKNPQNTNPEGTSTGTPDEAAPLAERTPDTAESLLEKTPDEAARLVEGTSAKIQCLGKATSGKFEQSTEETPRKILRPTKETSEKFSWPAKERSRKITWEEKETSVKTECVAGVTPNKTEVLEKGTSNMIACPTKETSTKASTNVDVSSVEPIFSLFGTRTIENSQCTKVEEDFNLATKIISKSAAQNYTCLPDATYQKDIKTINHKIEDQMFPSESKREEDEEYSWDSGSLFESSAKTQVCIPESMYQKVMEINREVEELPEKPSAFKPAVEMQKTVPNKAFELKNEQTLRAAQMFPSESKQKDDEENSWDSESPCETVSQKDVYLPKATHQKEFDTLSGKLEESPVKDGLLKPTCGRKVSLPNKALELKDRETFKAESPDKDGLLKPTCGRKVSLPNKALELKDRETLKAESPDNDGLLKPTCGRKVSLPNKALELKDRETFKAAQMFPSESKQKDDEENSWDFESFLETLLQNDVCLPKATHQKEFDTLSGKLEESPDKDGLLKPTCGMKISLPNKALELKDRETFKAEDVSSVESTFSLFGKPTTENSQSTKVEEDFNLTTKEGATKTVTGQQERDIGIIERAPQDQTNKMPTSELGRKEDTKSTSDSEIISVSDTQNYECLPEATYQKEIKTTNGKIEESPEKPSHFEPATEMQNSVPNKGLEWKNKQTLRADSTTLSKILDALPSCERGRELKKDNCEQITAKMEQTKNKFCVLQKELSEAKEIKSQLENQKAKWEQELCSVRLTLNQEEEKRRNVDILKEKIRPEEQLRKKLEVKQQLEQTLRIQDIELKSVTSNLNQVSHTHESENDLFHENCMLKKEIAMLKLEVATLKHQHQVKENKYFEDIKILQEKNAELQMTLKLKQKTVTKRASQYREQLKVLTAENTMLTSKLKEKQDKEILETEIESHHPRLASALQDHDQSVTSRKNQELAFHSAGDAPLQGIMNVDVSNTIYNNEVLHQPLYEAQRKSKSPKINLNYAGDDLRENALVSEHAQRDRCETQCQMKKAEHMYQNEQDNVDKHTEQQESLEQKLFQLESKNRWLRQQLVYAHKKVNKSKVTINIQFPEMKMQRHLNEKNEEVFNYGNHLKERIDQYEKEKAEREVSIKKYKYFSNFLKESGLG
active: [1] -0.558
inactive: lapatinib -0.049 | pictilisib -0.068 | duvelisib 0.087 | gandotinib 0.337 | tozasertib -0.005 | bafetinib -0.163 | [2] 0.397

ACYP2 (UniProt P14621)
Sequence of UniProt P14621 (P14621 whole entry, looked up): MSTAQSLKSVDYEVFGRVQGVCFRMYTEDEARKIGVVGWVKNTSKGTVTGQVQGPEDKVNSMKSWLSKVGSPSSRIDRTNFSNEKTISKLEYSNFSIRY
inactive: lapatinib -0.049 | pictilisib -0.065 | crizotinib 0.082 | [1] 0.217 | gandotinib -0.076 | doramapimod -0.024 | bafetinib -0.002 | [2] -0.105
